Reference: the supplement of paper PMC10849652
Of roughly 8,800 targets only a part is listed; those with a hit were picked by preference. About 0.5% of all pairs of compound and target were hits.

Each target was assayed with NC1(c2ccc(-c3nc4ccn5c(=O)[nH]nc5c4cc3-c3ccccc3)cc2)CCC1 (assay: log2 fold change, soluble protein after heating vs DMSO (PISA); higher = thermal stabilisation; K562 lysate, 10 uM; active = over 0.2 and 3.5 SD of the protein, either way, in both replicates (recomputed)).
In short: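 Quantification was by TMTpro 16plex LC-MS/MS with equalised channel sums, applied to the supernatant after 21,000xg for 90 min. Samples were crude K562 extract at 1 mg/mL protein in PBS pH 7.4 with 1 mM MgCl2, treated with 10 μM compound for 30 min, heated for 3 min across 48°C-58°C, pooled and brought to 0.5% NP-40 at 4°C. Values are log-two fold changes in thermal stability relative to solvent controls, from duplicates.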

Chain of UniProt P12081 (P12081 whole entry, looked up): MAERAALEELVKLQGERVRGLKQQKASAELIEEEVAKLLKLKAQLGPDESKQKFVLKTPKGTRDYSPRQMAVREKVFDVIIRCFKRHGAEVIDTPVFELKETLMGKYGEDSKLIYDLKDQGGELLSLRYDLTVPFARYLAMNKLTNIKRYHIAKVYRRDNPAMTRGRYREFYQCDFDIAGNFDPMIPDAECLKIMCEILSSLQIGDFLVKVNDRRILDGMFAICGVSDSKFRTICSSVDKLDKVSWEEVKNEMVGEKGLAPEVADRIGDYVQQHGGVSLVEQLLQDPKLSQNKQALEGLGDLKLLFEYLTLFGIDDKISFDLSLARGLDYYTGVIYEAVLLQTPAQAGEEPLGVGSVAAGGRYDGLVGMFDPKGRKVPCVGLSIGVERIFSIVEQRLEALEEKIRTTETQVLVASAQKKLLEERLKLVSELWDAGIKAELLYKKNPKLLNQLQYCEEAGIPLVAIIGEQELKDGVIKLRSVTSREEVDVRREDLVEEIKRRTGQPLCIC
Chain of UniProt P52789 (P52789 whole entry, looked up): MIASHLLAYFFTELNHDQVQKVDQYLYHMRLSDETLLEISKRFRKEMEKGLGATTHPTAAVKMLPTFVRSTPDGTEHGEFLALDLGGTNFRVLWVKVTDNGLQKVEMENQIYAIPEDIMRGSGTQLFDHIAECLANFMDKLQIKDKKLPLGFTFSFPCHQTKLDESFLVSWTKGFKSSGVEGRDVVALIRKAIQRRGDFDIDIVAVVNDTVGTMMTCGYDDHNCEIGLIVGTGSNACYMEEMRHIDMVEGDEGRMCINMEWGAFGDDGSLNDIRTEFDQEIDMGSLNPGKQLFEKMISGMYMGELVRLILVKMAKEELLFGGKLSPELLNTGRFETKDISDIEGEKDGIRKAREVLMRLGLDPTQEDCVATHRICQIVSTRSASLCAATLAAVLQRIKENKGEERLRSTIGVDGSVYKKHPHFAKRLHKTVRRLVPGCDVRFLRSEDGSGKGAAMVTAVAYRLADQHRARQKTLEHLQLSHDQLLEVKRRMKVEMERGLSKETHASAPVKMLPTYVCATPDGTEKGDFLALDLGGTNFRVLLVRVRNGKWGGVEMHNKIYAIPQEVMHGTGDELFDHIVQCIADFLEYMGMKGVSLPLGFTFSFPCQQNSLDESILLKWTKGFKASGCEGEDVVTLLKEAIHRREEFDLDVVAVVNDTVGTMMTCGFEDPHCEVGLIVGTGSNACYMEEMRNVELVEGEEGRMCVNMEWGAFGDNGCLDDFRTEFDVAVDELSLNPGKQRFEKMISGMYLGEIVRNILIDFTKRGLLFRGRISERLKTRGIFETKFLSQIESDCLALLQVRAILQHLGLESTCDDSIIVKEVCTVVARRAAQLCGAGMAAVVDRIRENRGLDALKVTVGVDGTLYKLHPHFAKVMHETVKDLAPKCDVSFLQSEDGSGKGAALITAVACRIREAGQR
Chain of UniProt Q9H1B7 (Q9H1B7 whole entry, looked up): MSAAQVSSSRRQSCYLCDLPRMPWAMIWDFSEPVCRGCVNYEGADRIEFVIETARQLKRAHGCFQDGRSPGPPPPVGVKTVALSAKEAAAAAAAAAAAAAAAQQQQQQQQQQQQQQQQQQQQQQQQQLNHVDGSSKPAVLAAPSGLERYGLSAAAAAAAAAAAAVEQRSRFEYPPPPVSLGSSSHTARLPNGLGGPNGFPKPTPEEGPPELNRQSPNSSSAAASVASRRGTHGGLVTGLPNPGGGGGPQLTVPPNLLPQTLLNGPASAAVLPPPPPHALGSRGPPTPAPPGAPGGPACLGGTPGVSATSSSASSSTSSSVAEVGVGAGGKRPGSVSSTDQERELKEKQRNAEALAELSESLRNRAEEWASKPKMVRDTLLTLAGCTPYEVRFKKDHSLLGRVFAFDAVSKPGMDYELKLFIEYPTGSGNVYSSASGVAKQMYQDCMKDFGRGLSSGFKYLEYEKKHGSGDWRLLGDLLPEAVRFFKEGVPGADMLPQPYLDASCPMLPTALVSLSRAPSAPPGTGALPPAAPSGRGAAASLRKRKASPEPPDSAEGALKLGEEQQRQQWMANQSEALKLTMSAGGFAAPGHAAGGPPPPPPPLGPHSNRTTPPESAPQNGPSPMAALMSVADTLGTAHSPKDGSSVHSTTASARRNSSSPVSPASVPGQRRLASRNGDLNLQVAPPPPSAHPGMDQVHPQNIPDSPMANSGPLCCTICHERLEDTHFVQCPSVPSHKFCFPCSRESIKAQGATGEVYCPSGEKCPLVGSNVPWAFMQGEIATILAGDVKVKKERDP
Chain of UniProt Q9HAV0 (Q9HAV0 whole entry, looked up): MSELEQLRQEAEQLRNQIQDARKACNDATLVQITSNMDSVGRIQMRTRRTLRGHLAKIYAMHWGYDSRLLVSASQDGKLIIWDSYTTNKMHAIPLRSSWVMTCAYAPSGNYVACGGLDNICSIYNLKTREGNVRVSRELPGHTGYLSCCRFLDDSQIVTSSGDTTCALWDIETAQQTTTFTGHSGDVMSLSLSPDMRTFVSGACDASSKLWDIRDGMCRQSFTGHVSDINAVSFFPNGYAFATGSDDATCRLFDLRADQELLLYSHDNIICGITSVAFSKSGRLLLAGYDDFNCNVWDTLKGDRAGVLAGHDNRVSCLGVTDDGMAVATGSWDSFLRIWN
Chain of UniProt P43250 (P43250 whole entry, looked up): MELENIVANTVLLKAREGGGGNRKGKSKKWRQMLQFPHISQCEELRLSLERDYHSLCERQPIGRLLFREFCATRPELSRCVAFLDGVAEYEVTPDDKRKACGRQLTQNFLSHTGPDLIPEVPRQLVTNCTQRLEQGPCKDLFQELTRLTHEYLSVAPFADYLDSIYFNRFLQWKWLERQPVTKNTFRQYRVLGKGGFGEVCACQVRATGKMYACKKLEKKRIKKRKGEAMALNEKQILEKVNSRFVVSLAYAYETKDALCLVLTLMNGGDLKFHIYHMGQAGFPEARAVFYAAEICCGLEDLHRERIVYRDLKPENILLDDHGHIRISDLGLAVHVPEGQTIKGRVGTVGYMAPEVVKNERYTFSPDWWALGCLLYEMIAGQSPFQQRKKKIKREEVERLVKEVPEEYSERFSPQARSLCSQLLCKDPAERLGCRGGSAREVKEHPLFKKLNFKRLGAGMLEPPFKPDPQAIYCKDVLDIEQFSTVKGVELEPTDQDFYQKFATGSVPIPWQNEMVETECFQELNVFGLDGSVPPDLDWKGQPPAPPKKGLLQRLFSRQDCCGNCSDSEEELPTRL
Chain of UniProt Q14103 (Q14103 whole entry, looked up): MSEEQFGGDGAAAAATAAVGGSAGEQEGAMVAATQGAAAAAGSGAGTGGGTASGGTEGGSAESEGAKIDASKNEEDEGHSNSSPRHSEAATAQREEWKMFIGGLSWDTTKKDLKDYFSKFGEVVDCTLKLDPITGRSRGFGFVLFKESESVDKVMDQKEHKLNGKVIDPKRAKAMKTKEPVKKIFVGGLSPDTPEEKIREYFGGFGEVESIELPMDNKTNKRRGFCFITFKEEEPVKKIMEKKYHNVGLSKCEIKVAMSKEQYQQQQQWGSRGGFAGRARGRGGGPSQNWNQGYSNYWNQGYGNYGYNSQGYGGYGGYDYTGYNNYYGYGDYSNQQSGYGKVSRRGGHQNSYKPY
Chain of UniProt Q8WVV9 (Q8WVV9 whole entry, looked up): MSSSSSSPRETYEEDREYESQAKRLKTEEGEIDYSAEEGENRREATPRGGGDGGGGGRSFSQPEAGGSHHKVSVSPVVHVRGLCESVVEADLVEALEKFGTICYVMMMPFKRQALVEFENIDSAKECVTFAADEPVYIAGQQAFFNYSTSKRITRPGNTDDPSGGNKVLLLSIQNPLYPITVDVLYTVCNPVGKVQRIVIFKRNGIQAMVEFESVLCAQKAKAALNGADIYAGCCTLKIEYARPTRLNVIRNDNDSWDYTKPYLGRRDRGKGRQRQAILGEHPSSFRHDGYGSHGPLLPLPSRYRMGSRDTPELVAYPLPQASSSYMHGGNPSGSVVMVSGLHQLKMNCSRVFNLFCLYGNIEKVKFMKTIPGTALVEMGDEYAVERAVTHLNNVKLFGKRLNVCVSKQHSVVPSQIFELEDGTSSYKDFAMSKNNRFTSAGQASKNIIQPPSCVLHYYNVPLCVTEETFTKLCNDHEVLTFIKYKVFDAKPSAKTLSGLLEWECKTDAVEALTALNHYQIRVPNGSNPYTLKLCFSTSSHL
Chain of UniProt Q6DN03 (Q6DN03 whole entry, looked up): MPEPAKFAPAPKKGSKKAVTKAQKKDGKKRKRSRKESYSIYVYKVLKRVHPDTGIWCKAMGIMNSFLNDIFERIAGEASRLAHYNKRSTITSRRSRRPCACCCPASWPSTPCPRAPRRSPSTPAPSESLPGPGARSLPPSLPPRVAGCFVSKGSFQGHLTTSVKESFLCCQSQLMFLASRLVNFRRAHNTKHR
Chain of UniProt Q99729 (Q99729 whole entry, looked up): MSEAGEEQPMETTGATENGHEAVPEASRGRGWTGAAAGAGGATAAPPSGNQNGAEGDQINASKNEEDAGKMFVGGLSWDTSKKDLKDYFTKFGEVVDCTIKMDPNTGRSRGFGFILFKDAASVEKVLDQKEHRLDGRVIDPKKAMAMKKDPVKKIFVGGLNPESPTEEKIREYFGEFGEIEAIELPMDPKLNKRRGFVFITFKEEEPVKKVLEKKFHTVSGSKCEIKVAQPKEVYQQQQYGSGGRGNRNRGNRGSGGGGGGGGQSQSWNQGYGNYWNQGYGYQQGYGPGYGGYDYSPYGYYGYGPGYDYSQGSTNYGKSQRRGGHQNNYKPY
Chain of UniProt Q9H6D7 (Q9H6D7 whole entry, looked up): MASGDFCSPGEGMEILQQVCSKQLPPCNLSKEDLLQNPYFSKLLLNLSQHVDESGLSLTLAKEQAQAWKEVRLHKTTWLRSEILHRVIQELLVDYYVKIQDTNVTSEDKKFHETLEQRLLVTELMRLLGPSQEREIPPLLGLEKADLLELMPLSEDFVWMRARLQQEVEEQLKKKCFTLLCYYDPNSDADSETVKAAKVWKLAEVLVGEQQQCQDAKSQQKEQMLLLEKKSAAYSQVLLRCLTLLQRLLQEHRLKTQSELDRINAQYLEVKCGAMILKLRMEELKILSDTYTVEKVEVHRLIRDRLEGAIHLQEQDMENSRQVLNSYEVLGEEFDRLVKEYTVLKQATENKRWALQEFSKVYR

log2 fold change, inactive:
IFNGR1 (UniProt P15260) -0.101
GSTCD (UniProt Q8NEC7) -0.008
GSTM4 (UniProt Q03013) -0.032
GNB1 (UniProt P62873) -0.018
HMGN4 (UniProt O00479) -0.028
KATNBL1 (UniProt Q9H079) 0.023
HNRNPAB isoform 3 (UniProt Q99729) 0.012
IRF2BPL (UniProt Q9H1B7) 0
HNRNPD isoform 3 (UniProt Q14103) -0.033
HDAC3 (UniProt O15379) -0.049
IGF2BP2 (UniProt Q9Y6M1) 0.019
IRAK4 (UniProt Q9NWZ3) 0
HSPB1 (UniProt P04792) 0.006
HK2 (UniProt P52789) -0.031
HAUS4 (UniProt Q9H6D7) -0.012
GNB4 (UniProt Q9HAV0) 0.007
GRK6 isoform 2 (UniProt P43250) -0.097
ILK (UniProt Q13418) -0.036
INPPL1 (UniProt O15357) 0.003
HNRNPLL (UniProt Q8WVV9) -0.013
GTF2I (UniProt P78347) -0.014
GPR108 (UniProt Q9NPR9) -0.002
GMPS (UniProt P49915) 0.009
HIST2H2BC (UniProt Q6DN03) 0.058
HARS (UniProt P12081) 0.021
HNRNPUL2 (UniProt Q1KMD3) -0.008
ISCA1 isoform 2 (UniProt Q9BUE6) 0.013
HSPA8 (UniProt E9PN89) -0.089
IMMT (UniProt Q16891) -0.035
HAUS5 (UniProt O94927) -0.02
IMPDH2 (UniProt P12268) 0.031
HSD17B10 (UniProt Q99714) 0.005
HK1 isoform 2 (UniProt P19367) 0
HIST2H2AA3 (UniProt Q6FI13) 0.048
HELQ (UniProt Q8TDG4) 0.009
ICAM2 (UniProt P13598) 0.018
